This passage reports growth results from PubChem BioAssay (NCI).

Several values for one entry are separate records, joined by “and”; a condition that tells them apart may be missing. Equal values may be shown once. Compounds without any hit were thinned out: in the full panel of roughly 83,000, 20% have a hit.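 The endpoint reported here, percent growth, reads 100 for growth as untreated, 0 for no net growth and -100 for all cells dead.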 Activity calls are given as the source filed them. Rule for the calls: active = growth percent below 10; inactive = the rest. Where a SMILES comes first, the peptide text is derived from it. The star is where a group is joined. Trt = c1ccc(C(c2ccccc2)(c2ccccc2)*)cc1; Cbz = O=C(OCc1ccccc1)*

The subject of one assay is SW-620 colon. The assay is described as follows: NCI-60 one-dose screen, 48 h (100 = growth as untreated, 0 = no growth, -100 = all killed). The note with it: 100 µM.
Take `O=C(Nc1cccc(Br)c1)Oc1cccc2cccnc12`: the growth was 25% (inactive).
For the molecule `COc1ccc(-c2cscc2N)cc1`, the growth is 48.4% (inactive).
Consider `O=C(O)c1c(Cl)c(Cl)c(Cl)c(Cl)c1-c1c2cc(I)c(=O)c(I)c-2oc2c(I)c(O)c(I)cc12`, for which the growth was 13.7% (inactive).

The next assay concerns MCF7 breast. Described as above. The note with it: 10 µM.
Regarding `O=C(Nc1c(Cl)cccc1Cl)Oc1cccc2cccnc12`, the growth is 3.58% (active).
On the same count and under the same terms, the same measure for `CCCCCCCCCCCCCCCCCCOP(=O)([O-])OC1CC[N+](C)(C)CC1`: 38.5% (inactive) and 18.4% (inactive).
For the molecule `Cn1c2ccccc2c2nnc(N/N=C/c3ccccn3)nc21`, the growth is 13.3% (inactive).
On the same count and under the same terms, then `O=[N+]([O-])c1ccc2c(N=Nc3ccc4ccccc4c3O)c(O)cc(S(=O)(=O)O)c2c1`, with 98.6% (inactive).
With `CCC(CCCN(CC)CCc1ccccc1)OC(=O)c1cc(OC)c(OC)c(OC)c1` (centres undefined), the growth is 85.9% (inactive).
Consider `O=C1c2ccccc2C(=O)N1c1ccccc1`, for which the growth is 96.6% (inactive).
With `COC(=O)C(CSC(c1ccccc1)(c1ccccc1)c1ccccc1)NC(=O)C(CC(N)=O)NC(=O)OCc1ccccc1` (stereo not drawn) (Cbz-Asn-Cys(Trt)-OMe; configuration not given here), the growth is 32.3% (inactive).
The same measure, in the same setting: then `O=C(Nc1ccccc1)c1cc(Cl)ccc1O`, with 81.9% (inactive); and `CC1OC(OC2C(OC3CCC4(C)C(CCC5(C)C4CC=C4C6CC(C)(C)CCC6(CO)C(O)CC45C)C3(C)C)OC(C(=O)O)C(OC3OC(COC4OC(CO)C(O)C(O)C4O)C(O)C(O)C3O)C2O)C(O)C(O)C1O` (centres undefined), with -67.7% (active); and `C[N+](C)=c1ccc2nc3c(cc(NCCCNc4cc5oc6cc(=[N+](C)C)ccc-6nc5c5ccccc45)c4ccccc43)oc-2c1`, with -52.4% (active).
`CCC(CC)COC(=O)c1ccc(O)c(O)c1`: the growth is 97.5% (inactive).
For `CC1=CC(O)C2CC1C2(C)C` (centres undefined), the growth was 101% (inactive) and 98.9% (inactive).
As to `CCN(CC)CCOc1ccc(-c2nc3cc(Cl)ccc3s2)cc1`, the growth was 9.23% (active).
Turning to `CC(=O)ON=C1C=CC(=C(C#N)c2ccccc2)C=C1`, the growth is 15.5% (inactive).
For the molecule `O=C1c2ccccc2C(=O)c2sc(Nc3cccc(Cl)c3)nc21`, the growth is -59% (active).
Regarding `Cc1ccnc(NC(c2ccccc2)c2ccc3cccnc3c2O)c1` (centres undefined), the growth is 22.4% (inactive).
As for `Oc1c(Br)cc(Cl)cc1C(c1cc(Cl)cc(Br)c1O)C(Cl)(Cl)Cl`, the growth is 11.1% (inactive).
The same measure, in the same setting: the same measure for `CC(=O)Nc1cccc2cc(O)ccc12`: 99.3% (inactive) and 99.8% (inactive) and 91.6% (inactive).
Take `O=C(Nc1cccc(Br)c1)Oc1cccc2cccnc12`: the growth was 92.9% (inactive).
Consider `COc1ccc(-c2cscc2N)cc1`, for which the growth was 47.3% (inactive).
As for `Cc1cc(N)c2ccccc2[n+]1CCCCCCCCCC[n+]1c(C)cc(N)c2ccccc21`, the growth is 11.9% (inactive) and -3.39% (active).
On to `N#CSCc1ccc(Cl)c(CSC#N)c1`, for which the growth is 16.1% (inactive).
Consider `CN(C)C(=O)c1ccc(SC(=S)NCc2ccccc2)cc1`, for which the growth is 67.3% (inactive).
`O=C(O)c1c(Cl)c(Cl)c(Cl)c(Cl)c1-c1c2cc(I)c(=O)c(I)c-2oc2c(I)c(O)c(I)cc12`: the growth was 101% (inactive) and 98.9% (inactive) and 81.2% (inactive).
Take `CNc1ccc(N)cc1`: the growth was 96.3% (inactive).
Same read-out and setting: the same measure for `COc1cc(NS(C)(=O)=O)ccc1Nc1c2ccccc2nc2ccccc12`: 22.5% (inactive) [middle of 4 runs].
Same read-out and setting: the same measure for `O=C(O)c1ccc2c3c(ncnc13)-c1ccccc1C2=O`: 50.9% (inactive).
On the same count and under the same terms, then `CCC(=O)Sc1ccccc1C(=O)Nc1ccc(Cl)cc1`, with 19% (inactive); and `COc1ccc2nc3cc(Cl)ccc3c(NCCNc3c4ccc(Cl)cc4nc4ccc(OC)cc34)c2c1`, with -70% (active); and `CCOC(=O)c1c(C)[nH]c(CO)c1C`, with 91.6% (inactive).

The same assay, now with this note: 100 µM.
As to `O=C(Nc1c(Cl)cccc1Cl)Oc1cccc2cccnc12`, the growth is -1.84% (active).
The same measure, in the same setting: then `O=C(Nc1ccc(F)cc1)ON=C1CCCCC1`, with 98.2% (inactive).
Still for that read-out and setting: then `O=C(Nc1cccc(Br)c1)Oc1cccc2cccnc12`, with -37.7% (active).
Consider `COc1ccc(-c2cscc2N)cc1`, for which the growth is 19.9% (inactive).
On to `CN(C)C(=O)c1ccc(SC(=S)NCc2ccccc2)cc1`, for which the growth is -7.59% (active).
As for `O=C(O)c1c(Cl)c(Cl)c(Cl)c(Cl)c1-c1c2cc(I)c(=O)c(I)c-2oc2c(I)c(O)c(I)cc12`, the growth is -38.3% (active).

The next assay deals with HCT-116 colon. Described as above. The note with it: 10 µM.
As for `O=C(Nc1c(Cl)cccc1Cl)Oc1cccc2cccnc12`, the growth was 14.3% (inactive).
The same measure, in the same setting: the same measure for `O=C(Nc1cccc(Br)c1)Oc1cccc2cccnc12`: 92.7% (inactive).
`COc1ccc(-c2cscc2N)cc1`: the growth is 73.3% (inactive).
With `CN(C)C(=O)c1ccc(SC(=S)NCc2ccccc2)cc1`, the growth is 100% (inactive).
Regarding `O=C(O)c1c(Cl)c(Cl)c(Cl)c(Cl)c1-c1c2cc(I)c(=O)c(I)c-2oc2c(I)c(O)c(I)cc12`, the growth was 106% (inactive) and 103% (inactive) and 114% (inactive).
